Results filed as inconclusive are left out. The source made the active and inactive calls.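 How the source made its calls, unless noted: active means Her2 level under about 52% in both replicate screens, with viability over 70% of control (limit read from the data); inconclusive means Her2 under the limit in one screen only, or viability under 70%; inactive means Her2 level above the set limit.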
Tests used:
[1] = reducers of endogenous Her2 protein level, primary screen, SKBR3 breast tumor cells, AlphaScreen, ATP viability (AID 461); settings: 18-24 h, measured here: SKBR3 viability, ATP luminescence, at 10 µM;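 on Her2 level: lower value means less Her2 protein in the cells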;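 on viability: percent of carrier control wells set as 100% viability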
[2] = biological target: Receptor tyrosine-protein kinase erbB-2 (Homo sapiens) (UniProt P04626); experiment: as above; settings: 18-24 h, at 10 µM, stronger effect = lower value
Receptor tyrosine-protein kinase erbB-2 (Homo sapiens), sequence (P04626 whole entry, looked up): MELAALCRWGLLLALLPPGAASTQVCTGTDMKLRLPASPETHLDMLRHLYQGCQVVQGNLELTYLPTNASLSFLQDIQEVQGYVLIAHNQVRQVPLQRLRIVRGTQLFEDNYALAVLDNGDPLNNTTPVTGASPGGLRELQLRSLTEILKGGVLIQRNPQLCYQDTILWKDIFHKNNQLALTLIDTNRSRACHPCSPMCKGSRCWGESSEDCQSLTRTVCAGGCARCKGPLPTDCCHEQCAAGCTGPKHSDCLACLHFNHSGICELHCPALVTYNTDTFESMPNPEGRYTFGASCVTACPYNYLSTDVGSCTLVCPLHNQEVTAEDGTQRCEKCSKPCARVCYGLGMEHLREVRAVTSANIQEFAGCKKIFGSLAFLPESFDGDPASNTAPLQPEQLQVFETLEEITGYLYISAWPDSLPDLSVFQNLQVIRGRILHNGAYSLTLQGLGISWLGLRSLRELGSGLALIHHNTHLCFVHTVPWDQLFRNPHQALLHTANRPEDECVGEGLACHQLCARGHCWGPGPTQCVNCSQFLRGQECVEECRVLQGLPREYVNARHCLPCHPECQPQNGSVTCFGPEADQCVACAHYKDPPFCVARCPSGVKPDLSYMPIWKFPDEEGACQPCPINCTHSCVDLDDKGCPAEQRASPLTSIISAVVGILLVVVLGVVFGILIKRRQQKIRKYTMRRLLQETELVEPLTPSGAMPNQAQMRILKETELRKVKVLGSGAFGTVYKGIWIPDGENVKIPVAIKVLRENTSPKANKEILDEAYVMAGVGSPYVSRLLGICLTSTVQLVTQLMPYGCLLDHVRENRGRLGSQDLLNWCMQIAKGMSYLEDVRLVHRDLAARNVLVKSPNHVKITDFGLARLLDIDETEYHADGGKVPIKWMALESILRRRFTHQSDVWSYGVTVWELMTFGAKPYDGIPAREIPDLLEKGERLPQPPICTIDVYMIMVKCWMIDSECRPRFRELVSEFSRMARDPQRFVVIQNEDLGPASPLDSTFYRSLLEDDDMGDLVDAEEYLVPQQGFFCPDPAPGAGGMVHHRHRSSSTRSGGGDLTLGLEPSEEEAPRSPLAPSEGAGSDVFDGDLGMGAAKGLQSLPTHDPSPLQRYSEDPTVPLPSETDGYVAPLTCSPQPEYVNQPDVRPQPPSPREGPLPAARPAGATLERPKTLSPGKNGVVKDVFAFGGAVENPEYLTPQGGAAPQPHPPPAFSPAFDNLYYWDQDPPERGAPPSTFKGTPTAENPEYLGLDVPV

[3] = SK-BR-3 cell growth inhibitors, pilot screen, 24 h, human (AID 572;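 active means viability at or below 10% of carrier control in both of two separate runs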;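 further: compound exposure lasted between 18 and 24 h rather than exactly 24 h; 100% = carrier-treated control wells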); settings: SK-BR-3 viability, CellTiter-Glo luminescence, at 10 µM, stronger effect = lower value
[4] = HUVEC growth inhibition – cell-based, human, primary screen (AID 575;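 active means viability at or below 30% in both replicate assays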;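 further: 100% = median of untreated cell wells with 0.1% DMSO on each plate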); settings: HUVEC proliferation, CellTiter-Glo luminescence, 72 h; at 10 µM; stronger effect = lower value
[5] = growth inhibitors of H69AR lung tumor, primary screen, human, duplicate replicates (AID 580;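 active means viability at or under a set limit in both replicates, limit being median viability minus 3 SD, cut at about 48% in these data, passing the limit was not always enough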;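 further: 100% = mean luminescence of untreated wells and 0% = no signal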); settings: H69AR lung tumor cells viability, ATP luminescence, 72 h; at 10 µM; stronger effect = lower value
[6] = reversal of MRP1-mediated doxorubicin resistance, pilot screen, H69AR cells, doxorubicin co-treatment (AID 601;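 active means viability loss from added drug above about 55%, and viability with drug at most 40%, in both replicates, limit read from the data, passing the limit was not always enough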); settings: CellTiter-Glo, 72 h, at 10 µM; for differential viability (reversal): stronger effect = higher value
[7] = 384-well plate pilot, post-Golgi transport modulator project, inhibition of yeast transport mutant growth (AID 636; in the data active means inhibition above about 31%); settings: absorbance 615 nm, about 18 h, stronger effect = higher value
[8] = growth suppression of yeast trafficking mutant, preliminary HTS, modulators of trafficking downstream of Golgi apparatus project, 1536-format plate, OD 615 nm (AID 637; in the data active means inhibition above about 30%); settings: yeast transport mutant growth, absorbance 615 nm, 18 h; stronger effect = higher value
[9] = OD615 S. cerevisiae growth inhibition, permissive medium, pilot counter-assay, permissive growth control for S. cerevisiae lifespan shortening project (AID 705;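 active means growth inhibition above 25% in both replicates, a cutoff set 3 SD above the mean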); settings: OD615, 24 h, at 10 µM, stronger effect = higher value
[10] = Restrictive medium S. cerevisiae growth inhibition, OD615, pilot screen of yeast lifespan reduction project, restrictive growth control (AID 706;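 active means growth inhibition above a set limit, 3 SD over mean compound inhibition, in both replicates, cut at about 43% in these data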;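 further: modified DeaD lifespan yeast strain shifted to restrictive glucose medium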); settings: OD615, 48 h, at 10 µM, stronger effect = higher value
[11] = viability gain of MRP-1-high H69AR cells under doxorubicin, pilot screen, MRP-1 activator project, CellTiter-Glo, duplicate (AID 807;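 active means viability increase at or above a cutoff of the median across tested compounds plus 3 SD, cut at about 8.5% in these data, passing the limit was not always enough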;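 further: compound pretreatment 18-22 h then 72 h combined with doxorubicin; 0% = doxorubicin alone and 100% = vehicle without doxorubicin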); settings: H69AR viability with doxorubicin, CellTiter-Glo luminescence; at 10 µM; stronger effect = higher value
[12] = growth suppression of beta-catenin knockout HCT116, pilot screen, human colon tumor cells (AID 823;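 active means cell viability at or below a set limit in both duplicate runs, the limit being the all-compound median minus 4 SD, cut at about 23% in these data, passing the limit was not always enough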;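 further: 0% = wells killed by 20 µM Hyamine and 100% = untreated DMSO cell wells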); settings: CellTiter-Glo, 60 h, at 10 µM, stronger effect = lower value
[13] = growth suppression of PTEN-deleted HCT116, pilot screen, cell-based, HCT116 clonal line, CellTiter-Glo (AID 824;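 active means viability at or below 27.92% in each of two runs, the all-compound median minus 4 SD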;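 further: 0% = 20 µM Hyamine control and 100% = vehicle cell control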); settings: 60 h, at 10 µM, stronger effect = lower value
[14] = inhibitors of the yeast RAM network, pilot screen, dse1pr::URA3 reporter, 5-FOA selection (AID 869;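 active means inhibition over a set limit, the all-compound mean plus 3 SD, in both replicate runs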;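 further: 0% = DMSO wells with no growth and 100% = 10 µM 1-NA-PP1 with full growth; RAM network block rescues cells from 5-FOA so hits raise OD615 growth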); settings: S. cerevisiae dse1pr::URA3 5-FOA growth, OD615, 2 d; at 10 µM; stronger effect = higher value; strain carries analog-sensitive mutant Cbk1 kinase
[15] = RAM signaling pathway blockade in yeast – S. cerevisiae, Pdr1DBD-CYC8 efflux-inhibited sensitized strain, primary screen (AID 1298;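 active means RAM network inhibition above 8.4% in each of two replicates, 3 SD over the compound average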;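 further: 0% = DMSO untreated cells without growth and 100% = 10 µM 1-NA-PP1 full growth; higher means more yeast growth rescued from 5-FOA killing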); settings: S. cerevisiae cbk1-as DSE1-URA3 strain, 5-FOA growth OD615, 2 d; at 50 µM; stronger effect = higher value
[16] = H69AR cells + 2 uM doxorubicin, measured here: viability with 2 uM doxorubicin, stronger effect = lower value
[17] = H69AR cells, compound alone cytotoxicity

Row | Structure (SMILES) | viability [1] [%] | Her2 level [2] | viability [3] | viability [4] | viability [5] | differential viability (reversal) ([6]; H69AR cells + 2 uM doxorubicin) | viability [6, 16] [%] | viability [6, 17] [%] | inhibition [7] | inhibition [8] | growth inhibition [9] | growth inhibition [10] | viability increase [11] | viability [12] | viability [13] | inhibition [14] | RAM network inhibition [15]
1 | Cc1cc(OCC(=O)NCCO)cc(C)c1Cl | 99 | 120% (inactive) | 99% (inactive) | 76% (inactive) | 96.4% (inactive) | 8.84% (inactive) | 87.6 | 96.4 | 1.56% (inactive) | -1.67% (inactive) | -15% (inactive) | 0.385% (inactive) | -0.21% (inactive) | 99.1% (inactive) | 99.6% (inactive) | 1.37% (inactive) | 6.24% (inactive)
2 | COc1cccc(-c2nc3n(n2)C(c2ccccc2Cl)C(C(N)=O)=C(C)N3)c1 (stereo not drawn) | 91 | 94% (inactive) | 91% (inactive) | 74.3% (inactive) | 90.4% (inactive) | 14.6% (inactive) | 75.8 | 90.4 | -0.8% (inactive) | -5.17% (inactive) | -7.99% (inactive) | -0.24% (inactive) | -3.31% (inactive) | 82.8% (inactive) | 82.2% (inactive) | 0.735% (inactive) | 3.45% (inactive)
3 | Cc1noc(/C=C/N(C)C)c1S(=O)(=O)N1CCCC(C(=O)NCCC2=CCCCC2)C1 (stereo not drawn) | 94.5 | 79% (inactive) | 94.5% (inactive) | 79.7% (inactive) | 104% (inactive) | 15.8% (inactive) | 88.7 | 104 | -1.87% (inactive) | -1.31% (inactive) | -0.38% (inactive) | -11.2% (inactive) | 2.75% (inactive) | 92.1% (inactive) | 72.8% (inactive) | 1.23% (inactive) | 6.39% (inactive)
4 | O=C(Nc1ccccc1)c1cnc2n(c1=O)CCS2 | 92.5 | 88% (inactive) | 92.5% (inactive) | 101% (inactive) | 91.1% (inactive) | -2.48% (inactive) | 93.5 | 91.1 | -4.8% (inactive) | -0.49% (inactive) | -8.84% (inactive) | 5.01% (inactive) | -0.69% (inactive) | 104% (inactive) | 97.2% (inactive) | 1.94% (inactive) | 2.15% (inactive)
5 | Cc1cc(C)cc(N(CC(=O)NC2CCC(C)CC2)S(=O)(=O)c2c(C)noc2C)c1 (stereo not drawn) | 104 | 101% (inactive) | 104% (inactive) | 94% (inactive) | 88.1% (inactive) | 4.2% (inactive) | 83.8 | 88.1 | -3.59% (inactive) | -5.67% (inactive) | -23.2% (inactive) | -18.5% (inactive) | -1.82% (inactive) | 97.5% (inactive) | 94.9% (inactive) | 2.36% (inactive) | 11.3% (inactive)
6 | O=C(Cn1nc(Cc2cccnc2)c2ccccc2c1=O)Nc1ccc2c(c1)OCO2 | 87 | 96.5% (inactive) | 87% (inactive) | 84.5% (inactive) | 85.2% (inactive) | 9.09% (inactive) | 76.2 | 85.2 | -4.8% (inactive) | -0.67% (inactive) | 0.565% (inactive) | 7.93% (inactive) | 2.16% (inactive) | 99% (inactive) | 106% (inactive) | 0.975% (inactive) | 2.81% (inactive)
7 | O=C(NCCSc1c[nH]c2ccccc12)c1ccc(Br)o1 | 104 | 94.5% (inactive) | 104% (inactive) | 47.8% (inactive) | 54.6% (inactive) | -21.1% (inactive) | 75.8 | 54.6 | -2.93% (inactive) | 1.17% (inactive) | -10.7% (inactive) | -12.6% (inactive) | -3.97% (inactive) | 106% (inactive) | 93.6% (inactive) | 1.83% (inactive) | 3.28% (inactive)
8 | CC1=C(C(N)=O)C(c2ccncc2)n2nc(-c3ccccc3Cl)nc2N1 (stereo not drawn) | 96 | 96.5% (inactive) | 96% (inactive) | 90.1% (inactive) | 100% (inactive) | 13.3% (inactive) | 86.9 | 100 | 0.53% (inactive) | -3.11% (inactive) | -8.2% (inactive) | 6.52% (inactive) | -0.22% (inactive) | 94% (inactive) | 98.8% (inactive) | 1.56% (inactive) | -0.11% (inactive)
9 | CCOC(=O)/C=C1\CC(=O)Nc2nonc2N1 | 112 | 92.5% (inactive) | 112% (inactive) | 109% (inactive) | 105% (inactive) | 9.69% (inactive) | 95.7 | 105 | -1.73% (inactive) | 0.97% (inactive) | 0.64% (inactive) | 9.22% (inactive) | -2.08% (inactive) | 97.5% (inactive) | 95.3% (inactive) | 0.615% (inactive) | 1.93% (inactive)

— PubChem BioAssay
